PubChem BioAssay (NCATS)
“And” between values parts separate entries of the source, which are not always exact repeats. Equal entries are not always repeated. Results filed as inconclusive are left out. The source made the active and inactive calls. Unless noted, the call rests on the fitted dose curve; in most records, active means well fitted curve in the direction sought with a large enough effect; inconclusive means small, poorly fitted or top-dose-only effect, or another doubt; inactive means no such curve, though single readings can be large; an effect the other way counts as inactive or inconclusive.

Experiments:
[1] = qHTS profiling of the MIPE4 collection as inhibitors of Plasmodium falciparum (3D7) proliferation (AID 743344; call rule not given here;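 further: scaled between DMSO vehicle wells and 0.29 µM artemisinin as full inhibition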); conditions: P. falciparum 3D7 in erythrocytes, SYBR Green DNA fluorescence, 72 h; at 28.5 µM unless noted
Outline: (§1)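 Parasite DNA was quantified by SYBR Green I fluorescence (ex 485, em 535 nm) after overnight lysis in saponin/Triton buffer at room temperature. Cultures at 0.3% parasitemia and 2.5% hematocrit were first exposed to compound for 72 h at 37 C; signals were normalised to artemisinin (0.29 uM) and vehicle wells.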

[2] = qHTS profiling of the MIPE4 collection as inhibitors of Plasmodium falciparum (DD2) proliferation (AID 743345; call rule not given here); conditions: P. falciparum Dd2 in erythrocytes, SYBR Green DNA, 72 h; at 28.5 µM unless noted
Outline: as §1

[3] = qHTS profiling of the MIPE4 collection as inhibitors of Plasmodium falciparum (DD2) proliferation (Rep 2) (AID 743346; call rule not given here); conditions: P. falciparum Dd2 in erythrocytes, SYBR Green DNA, 72 h; at 28.5 µM unless noted
Outline: as §1

[4] = qHTS profiling of the MIPE4 collection as inhibitors of Plasmodium falciparum (HB3) proliferation (AID 743347; call rule not given here;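 further: plate controls were DMSO vehicle wells for no effect and artemisinin wells for full effect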); conditions: P. falciparum HB3 in erythrocytes, SYBR Green DNA, 72 h; at 28.5 µM unless noted
Outline: as §1

[5] = qHTS assay for measurement of the activity of small molecule inhibitors on Zika virus induced Caspase-3 activity in human iPSC derived neural progenitor cells (hNPCs) (AID 1224857); further: nearly all actives have a fitted effect of over 65% in size; further: potency means the concentration at half of the fitted maximal effect
Outline: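 Caspase-3/7 induction by a 6-hour ZIKV infection was quantified with a luminescent Caspase-Glo 3/7 reagent incubated 30 minutes at room temperature. Compounds were preincubated with hNPCs for 1 hour; inhibition was calculated against uninfected and infected control wells.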

[6] = qHTS assay for measurement of the activity of small molecule inhibitors on Zika virus induced Caspase-3 activity in human astrocytoma cells (AID 1224859);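 further: plate controls were ZIKV-infected untreated cells for no effect and uninfected cells for full effect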
Outline: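 In SNB-19 cells plated at 250 cells/well and grown 16-20 h, compounds were applied 1 h before ZIKV (2 FFU/cell). Six hours later caspase-3/7 luminescence was recorded.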

[7] = qHTS Screen of the MIPE 4.0 Collection Against Ewings Sarcoma (TC71) (AID 1259253); further: nearly all actives have a fitted effect of over 40% in size; further: potency means the concentration at half of the fitted maximal effect
Outline: (§2)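 Viability screen: 48 h incubation at 37C, 95% humidity, 5% CO2 with serially titrated compound, followed by CellTiter-Glo readout.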

[8] = Identifying Small Molecule Inhibitors of Pancreatic Cancer Stem Cells (SN12C, Adherent) (AID 1259358);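 further: cell survival measured after 48 h of compound exposure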; further: potency means the concentration at half of the fitted maximal effect
Outline: (§3)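 Monolayer and spheroid cultures are compared. Spheroids form over 14 days in stem cell medium on hydrogel-coated low-attachment plates, then are exposed to compound for 48 h before CellTiter-Glo luminescence.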

[9] = Identifying Small Molecule Inhibitors of Pancreatic Cancer Stem Cells (A278, Adherent) (AID 1259361);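 further: viability read after 48 h compound exposure; nearly all actives have a fitted effect of over 35% in size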;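 on viability (% of control): 100% = DMSO-treated cells and 0% = cell-free media-only wells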
Outline: as §3

[10] = P-glycoprotein substrates identified in KB-8-5-11 adenocarcinoma cell line, qHTS therapeutic library screen (AID 1346987); further: nearly all actives have a fitted effect of over 65% in size; further: potency means the concentration at half of the fitted maximal effect
Outline: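 Human cervical adenocarcinoma KB-8-5-11 cells, selected in colchicine to over-express P-gp and assayed without it, were exposed for 72 h to titrated compounds. An ATP-based luminescent viability signal gave AC50.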

[11] = High-throughput drug toxicity screening in the BPDCN cell line Cal-1 (AID 1224825; call rule not given here); conditions: Cal-1 BPDCN cell viability, qHTS; at 45.8 µM (top of the series) unless noted
Outline: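 CellTiter-Glo luminescence after 48 h compound exposure; percent activity scaled with DMSO as 100% and bortezomib (9.2 uM final) as 0%. Cal-1 cells seeded at 500/well in RPMI, 10% FBS, no phenol red.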

[12] = qHTS Screen of the MIPE 4.0 Collection Against Ewings Sarcoma (RDES) (AID 1259252); further: nearly all actives have a fitted effect of over 35% in size; further: potency means the concentration at half of the fitted maximal effect
Outline: as §2

[13] = qHTS Screen of the MIPE 4.0 Collection Against Ewings Sarcoma (EW8) (AID 1259255); further: nearly all actives have a fitted effect of over 35% in size; further: potency means the concentration at half of the fitted maximal effect;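 on viability: 100% = DMSO-treated cells and 0% = medium-only wells without cells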
Outline: as §2

[14] = qHTS Screen of the MIPE 4.0 Collection Against Ewings Sarcoma (TC32) (AID 1259256); further: nearly all actives have a fitted effect of over 45% in size; further: potency means the concentration at half of the fitted maximal effect
Outline: as §2

[15] = High-throughput drug toxicity screening in the BPDCN cell line Gen2.2 (AID 1224824; call rule not given here); conditions: Gen2.2 BPDCN cells; at 45.8 µM (top of the series) unless noted
Outline: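 Gen2.2 cells, 500 per well in phenol red-free RPMI with 10% FBS, exposed to compounds 48 h at 37 C, 5% CO2; viability by CellTiter-Glo luminescence. Percent activity scaled to DMSO (100%) and 9.2 uM bortezomib final (0%).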

Compound | parasite growth, % of DMSO control [1] [%] | parasite growth remaining, % of DMSO control (lower = more inhibition) [2] [%] | parasite growth, % of control (lower = inhibition) [3] [%] | growth, % of control [4] [%] | Potency [5] | Potency [6] | Potency [7] | Potency [8] | IC50 (viability decrease) [9] | Potency [10] | viability (% of control) [11] [%] | Potency [12] | Potency [13] | Potency [14] | cell viability, % of control (lower = more cytotoxic) [15] [%]
CN(C)C1CCN(C(=O)c2ccc(NC(=O)Nc3nc(N4CCOCC4)nc(N4CCOCC4)n3)cc2)CC1 | 5.78 | 7.83 | 9.5 | 4.82 | inactive | inactive | 0.0743 µM (active) | 0.0074 µM (active) | 0.0148 µM (active) | 14.8 µM (active) | – | – | – | – | –
NC(=O)c1cccc(-c2cc(Nc3ccc(OC(F)(F)F)cc3)ncn2)c1 | – | 63.7 | 23 | 8.8 | inactive | inactive | – | – | – | inactive | 77.2 | – | – | – | –
CC(C)(C)COc1ccc(-n2cc(C(=O)O)cn2)cc1C#N | – | 90.1 | 76.9 | 67.6 | 14.8 µM (active) | – | inactive | inactive | inactive | inactive | 106 | inactive | inactive | inactive | –
Cn1cc(C=C2C(=O)Nc3cccnc32)c2ccccc21 | 42.6 | 82.2 | 53 | 2.02 | inactive | inactive | inactive | – | – | inactive | – | – | – | inactive | –
NC(=O)c1ccc2nc(-c3ccc(Oc4ccc(Cl)cc4)cc3)[nH]c2c1 | 48.1 | 76.9 | 61.3 | 83.4 | inactive | inactive | 0.526 µM (active) | – | – | – | 38 | – | – | – | –
O=C(NC1CCOCC1)c1ccc(-c2cc(-c3cn[nH]c3-c3ccccn3)ccn2)cc1 | 17.3 | 82.7 | 40.9 | 47.3 | inactive | inactive | – | – | – | inactive | 131 | – | inactive | inactive | –
O=C(CCCCCCC(=O)Nc1ccccc1)NO | – | – | – | – | – | – | – | – | 3.4 µM (active) | 4.61 µM (active) and 3.66 µM (active) and 6.62 µM (active) | – | – | – | – | 171
Nc1nc(Cl)nc2c1ncn2[C@@H]1O[C@H](COP(=O)(O)OP(=O)(O)OP(=O)(O)O)C(O)[C@H]1O (some centres undefined) | – | – | – | – | inactive | – | – | – | – | – | – | – | – | – | –
O=C(O)C=Cc1ccc(O)c(O)c1 | 53.1 | 82.5 | 22.8 | – | – | inactive | 18.7 µM (active) | – | – | inactive | 8.99 | 8.33 µM (active) | 23.5 µM (active) | 20.9 µM (active) | –
CO[C@H]1C=CO[C@@]2(C)Oc3c(C)c(O)c4c(O)c(c5c(c4c3C2=O)NC2(CCN(CC(C)C)CC2)N=5)=NC(=O)C(C)=CC=C[C@H](C)[C@H](O)[C@@H](C)[C@@H](O)[C@@H](C)[C@H](OC(C)=O)[C@H]1C | 5.28 | 17.8 | 12.8 | 5.92 | inactive | inactive | inactive | – | – | – | 97.3 | – | – | inactive | –
